Compound activity (PubChem BioAssay)
Hits are enriched below; roughly 1.6% of the tested compounds scored in any of these assays.
gsp agonist: gsp mutant agonism; gsp mutant cells, cAMP HTRF, 30 min; Potency, µM (highest dose often 76.9 µM), inactives show at the highest dose activation (cAMP increase), hits mostly activators; actives 0.13% (n = 340,000); AID 624287; active = well fitted activation curve with a large enough effect; inconclusive = small, poorly fitted or top-dose-only effect, or another doubt; inactive = no such curve, though single readings can be large or run the other way; cell line not stated here;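 note: phosphodiesterase inhibitor Ro 20-1724 added with compounds to block cAMP breakdown; nearly all actives have a fitted effect of over 60% in size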
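Cells stably selected in G418 were plated at 2000/well, grown 16-24 hr, then given compounds in DMSO with the PDE inhibitor […] (300 uM solution added) for 30 min at 37C; cAMP was read by HTRF.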
gsp antagonist: antagonizes gsp, the McCune-Albright syndrome mutation. gsp-mutant cells, cAMP HTRF, 30 min. Potency, µM (series often up to 76.9 µM), for inactives: at the highest dose activity change, negative = inhibition, usual class: inhibitors. actives 0.4% (n = 340,000). AID 624288; calls by dose curve; cell line not stated here;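 note: intracellular cAMP measured with PDE inhibitor Ro 20-1724 present during compound exposure; % is set by controls: 0 for no effect and ±100 for the full control effect; nearly all actives have a fitted effect of over 65% in size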
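HTRF cAMP measurement after 30 min RT detection following 30 min, 37C compound treatment alongside […] (added as 300 uM solution) in G418-selected cells seeded at 2000/well and grown 16–24 h.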
12-LOX inh: ALOX12 (human) lipoxygenase inhibition; purified 12hLO, xylenol orange hydroperoxide absorbance; Potency, µM (highest dose often 108 µM), without a hit: top-dose activity change, negative = inhibition, most hits filed as inhibitors; AID 1671190; actives 1.1% (n = 580,000); P18054; note: % is set by controls: 0 for no effect and ±100 for the full control effect
Target sequence (P18054 whole entry, looked up): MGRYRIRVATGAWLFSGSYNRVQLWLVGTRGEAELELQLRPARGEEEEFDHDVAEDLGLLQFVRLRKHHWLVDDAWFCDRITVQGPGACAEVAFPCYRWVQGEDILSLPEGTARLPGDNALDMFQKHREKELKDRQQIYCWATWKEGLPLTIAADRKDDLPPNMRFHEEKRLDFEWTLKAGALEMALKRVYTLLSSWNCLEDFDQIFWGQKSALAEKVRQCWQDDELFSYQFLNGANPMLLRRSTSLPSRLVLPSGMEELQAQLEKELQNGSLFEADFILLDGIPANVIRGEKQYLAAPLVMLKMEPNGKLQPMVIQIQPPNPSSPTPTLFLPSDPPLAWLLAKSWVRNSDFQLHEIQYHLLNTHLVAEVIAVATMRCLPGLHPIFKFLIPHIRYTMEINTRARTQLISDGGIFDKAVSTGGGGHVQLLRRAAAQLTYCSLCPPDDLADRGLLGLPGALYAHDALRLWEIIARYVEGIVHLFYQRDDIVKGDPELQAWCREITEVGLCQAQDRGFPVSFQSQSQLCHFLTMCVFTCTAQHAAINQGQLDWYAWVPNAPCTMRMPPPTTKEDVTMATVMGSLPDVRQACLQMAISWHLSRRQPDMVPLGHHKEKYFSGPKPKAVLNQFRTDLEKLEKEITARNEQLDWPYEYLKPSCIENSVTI
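Hydroperoxide product was detected by ferrous iron/xylenol orange as the 573 to 405 nm absorbance ratio. Arachidonic acid at 40 uM (final) was turned over for 30 min at room temperature by 150 nM human 12hLO, pH 7.0 Hepes buffer, after 15 min compound preincubation.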
FUS yeast rescue: FUS proteinopathy suppression in yeast; actives 0.24% (n = 390,000); S. cerevisiae FUS-expressing, growth rescue, OD600, 24 h; Potency, µM (top dose mostly 76.6 µM), usual class: activators;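 note: plate controls were DMSO vehicle for no effect and reference control for full effect; nearly all actives have a fitted effect of over 55% in size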
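Compound concentration series was pinned onto galactose-induced FUS-expressing yeast seeded at OD 0.005. Plates sat 24hr at 30C; absorbance at 600 nm gave growth. DMSO served as background control.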
Mito fusion act: blocks mitochondrial division or promotes mitochondrial fusion | S. cerevisiae fusion-defective mutant growth rescue, CellTiterGlo 48 h | Potency, µM (doses to about 46.1 µM), without a hit: at the top dose growth rescue (activation), usual class: activators | actives 0.23% (n = 320,000) | AID 485298; note: % of control where 0% means no effect; nearly all actives have a fitted effect of over 45% in size
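Luminescent cell viability in 1536-well qHTS format served as the measure of rescued growth in ts fusion-mutant S. cerevisiae cultured on non-fermentable YPEG for 48 hours at 37C.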
* = called active by the depositor; i = inactive; ? = inconclusive; . = not tested or not shown; ! = not confirmed by another sample; [ ] = remark or other dose. Unless noted, calls come from the whole dose curve; as a rule, active = well fitted curve in the direction sought with a large enough effect; inconclusive = small, poorly fitted or top-dose-only effect, or another doubt; inactive = no such curve, though single readings can be large; an effect the other way counts as inactive or inconclusive. Potency is the fitted concentration of half-maximal effect.

SMILES	gsp agonist	gsp antagonist	12-LOX inh	FUS yeast rescue	Mito fusion act
COc1ccc(NS(=O)(=O)c2ccc(SC)cc2)cc1	-1%	?	?	10µM*	20%
COc1ccc2[nH]c(=S)[nH]c2c1	-18%	4%	?	i	2%
Cc1cc(C)cc(NC(=S)Nc2ccc(Cl)c(Cl)c2)c1	-22%	?	40µM*	i	-22%
O=C(CSc1nc2ccccc2[nH]1)N1N=C(c2cccs2)CC1c1ccco1 (stereo not given)	.	.	-19%	.	.
Cc1ccc(CN(C(=O)Nc2cccc(Cl)c2)c2ccccn2)o1	.	.	0%	.	.
O=S(=O)(c1ccc2ccccc2c1)N(Cc1ccco1)Cc1cccs1	.	.	50µM*	.	.
CC1CCCCN1C(=O)c1cccc(NC2=C(Cl)C(=O)N(Cc3ccccc3)C2=O)c1 (stereo not given)	-5%	28µM*	.	i	?
NNCCc1ccccc1	.	3%	5.4µM*!	i	-1%
COc1ccc(NS(=O)(=O)c2ccc3oc(SCC(=O)N4CCCCCC4)nc3c2)cc1	.	.	6%	.	.
CCCc1cc(=O)[nH]c(SCC(=O)N2N=C(c3ccc(Cl)cc3)CC2c2ccco2)n1 (stereo not given)	-19%	12%	?	.	-1%
O=C(Nc1cccc([N+](=O)[O-])c1)c1ccc2nc(N3C(=O)CCC3=O)sc2c1	-2%	?	-18%	i	0%
CCOC(=O)C1CCN(c2nc3c(S(=O)(=O)c4ccc(C)c(C)c4)nnn3c3ccc(Cl)cc23)CC1	.	.	-29%	?	.
CCN(CC)CCOC(=O)c1ccc(N/C=C(/C#N)c2nc(-c3cc4ccccc4oc3=O)cs2)cc1	?	6%	22%	?	8.9µM*
CCCc1cc(N2CCC(N3CC(Oc4ccccc4F)C3)CC2)nc(C)n1	.	.	0%	.	.
CC(=O)Nc1cc2c3c(c1)CC(=O)N3CCC2	-6%	50µM*	-21%	i	3%
C=CCNS(=O)(=O)c1cccs1	.	.	-9%	.	.
O=C(Nc1ccccc1)c1c2c(nc3ccccc13)CCC2	.	.	35µM*	.	.
Cc1occc1C(=O)NC1CCCN(Cc2ccc(Cl)cc2)C1 (stereo not given)	-12%	3%	?	i	1%
Cc1nn(C)c(C)c1CN(C)S(=O)(=O)c1ccc2ccccc2c1	9%	14µM*	-1%	i	-7%
CCCCCn1c(N2CCCC2)nc2c1c(=O)n(C)c(=O)n2C	7%[15.4 µM]	?	0%	i	5%
Cc1cc(C)nc(SCC(=O)c2ccc(O)c(O)c2)n1	17%	-13%	8.9µM*	i	-50%
Cc1ccc2cc(C#N)c(N3CCCN(S(=O)(=O)c4ccccc4)CC3)nc2c1C	31%	1%	-18%	6.3µM*	.
Oc1ccc(/C=N/N2CCN(C3c4ccccc4-c4ccccc43)CC2)cc1O	9%[15.4 µM]	2%	18µM*	i	4%
O=S(=O)(c1ccc2c(c1)OCCO2)c1nc(-c2ccccc2)oc1NCCN1CCOCC1	.	.	25µM*	.	.
COc1cc(C(=O)CCN(C)C)cc(OC)c1OC	.	.	-37%	.	.
SMILES	gsp agonist	gsp antagonist	12-LOX inh	FUS yeast rescue	Mito fusion act
COC[C@H]1CCCN1Cc1nc(C2(O)CCN(Cc3ccccc3C(F)(F)F)CC2)cs1	.	.	7%	.	.
Cc1cc(N2CCN(S(=O)(=O)c3ccc(Cl)cc3)CC2)c2ccccc2n1	-4%	50µM*	-6%	i	3%
O=C(NC1C2CC3CC(C2)CC1C3)c1ccc(-c2ccc(Br)cc2)o1 (stereo not given)	.	.	-16%	.	.
O=C(c1cn(-c2ccccc2)nc1-c1ccc(F)cc1)N1CCCCC1	13%	-3%	-24%	.	16µM*
Cc1ccc(C(=O)N2CCC3(CC2)NC(=O)N(c2cccc(F)c2)N3)cc1	.	.	2.5µM*	.	.
CCNC(=S)N1CCC(C(O)(c2ccccc2)c2ccccc2)CC1	11%	-5%	-3%	i	1%
S=c1[nH]c(-c2ccccc2)cn1/N=C/c1cccnc1	?	-3%	?	i	-1%
CCOC(=O)c1ccc(NC(=O)c2ccc3c(c2)C(=O)N(CC2CCCO2)C3=O)cc1 (stereo not given)	-19%	32µM*	0%	.	-1%
O=C(C1=C(O)C(=O)N(c2nncs2)C1c1ccc(F)cc1)c1cccs1 (stereo not given)	.	.	-58%	.	.
N#CC(C#N)=NNc1ccc(S(=O)(=O)N2CCCCC2)cc1	6%	25µM*	?	.	11%
CCCNc1nc(Nc2ccc(C)cc2)nc(N2CCCC2)n1	16%	32µM*	.	i	4%
CC(C)Oc1ccccc1CN1CCC2(CC1)CC(O)CCO2 (stereo not given)	.	.	19%	.	.
CC(=O)Nc1cc(-c2ccc(=O)n(C(C)C(=O)Nc3c(C)cc(C)cc3C)n2)ccc1C (stereo not given)	.	.	30%	.	.
COc1ccc(/C=C2/SC(=S)NC2=O)cc1OCc1ccccc1	-5%[15.4 µM]	?	5%	i	4%
CCOC(=O)N1CCN(Cc2ccc(O)c3ncccc23)CC1	1%	5%	25µM*	i	3%
O=C(NCCc1ccccc1)N1CC(Oc2ccccc2-c2nc(-c3ccccc3)no2)C1	.	.	-18%	.	.
O=C(O)c1ccc(NCc2cccc(Br)c2)cc1	-4%	-6%	-7%	i	10µM*
NNc1nc2ccc(F)cc2s1	8%	-44%	6.3µM*	.	14%
CCOC(=O)c1ccccc1OC(=O)c1ccccc1	.	.	9%	.	.
COCCCn1cc(CN2CC(N3CCN(Cc4cccc(C)c4)CC3)CS2(=O)=O)nn1 (stereo not given)	.	.	11µM*	i	.
Cc1cccc(C(C)C)c1NC(=O)C1CCN(c2nc3ccccc3o2)CC1	.	.	-35%	.	.
COc1ccc(-c2n[nH]c(=S)n2C2CCCCC2)cc1	?	-8%	45µM*	i	-15%
Cc1ccc(-c2nc(CC(=O)NCc3ccccc3F)cs2)o1	.	.	11µM*	.	.
C=CCNCc1cccc(OC)c1OCC	.	.	-26%	.	.
CC(C)c1nc(N2CCOCC2)c(C#N)c2c1CCC2	0%	35µM*	0%	i	4%
Cc1ccc(S(=O)(=O)NC(C(=O)Oc2ccc3c(C)c(Cl)c(=O)oc3c2)c2ccccc2)cc1 (stereo not given)	14%	11%	-17%	.	-3%
COc1ccc([C@@H]2[C@@H]3C(=O)N(C(C)(C)C)C(=O)[C@@H]3[C@]3(Cc4ccc(Cl)cc4)C(=O)N(c4cccc(Br)c4)C(=O)N23)cc1	-18%	4%	1%	i	4%
